Reference: PubChem BioAssay (EPA / NIEHS)
“And” between values parts separate entries of the source, which are not always exact repeats. Equal values may be shown once. Some structures have more than one record in an assay (separate samples or runs), and their calls can disagree. The source made the active and inactive calls. Rule for the calls: active = hit-call score of the fitted dose curve at least 0.9, where 1 is the maximum; inactive = score below 0.9.

Tests used:
[1] = read-out: Interleukin-8 (IL8), CXCL8 (gene 3576); test: BSK_MyoF_IL8: BioMAP Diversity Plus: MyoF Assay for Interleukin-8 (IL8) Biomarker Activity (AID 2284261); conditions: primary human lung fibroblasts
Method in brief: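 DMSO-normalised, upward-fitted IL-8 ELISA signal; human lung fibroblasts, 24 h chemical treatment.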

[2] = read-out: Decorin, DCN (gene 1634); test: BSK_MyoF_Decorin: BioMAP Diversity Plus: MyoF Assay for Decorin Biomarker Activity (AID 2284265); conditions: primary human lung fibroblasts
Method in brief: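 In this multiplexed fibroblast system, secreted or surface decorin is detected by ELISA one day after dosing, with increases scored against the DMSO vehicle.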

[3] = BSK_MyoF_SRB: Viability Assessment in the BioMAP Diversity Plus: MyoF Assay (AID 2284267); conditions: primary human lung fibroblasts;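 note: total protein by SRB absorbance in parallel cultures as cytotoxicity measure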
Method in brief: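 In this viability endpoint, fibroblasts from human lung are treated for 24 h, TCA-fixed, SRB-stained (0.1%) and read at 560 nm. Gain of signal relative to DMSO defines activity.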

[4] = read-out: Matrix Metallopeptidase 1 (MMP1), MMP1 (gene 4312); test: BSK_MyoF_MMP1: BioMAP Diversity Plus: MyoF Assay for Matrix Metallopeptidase 1 (MMP1) Biomarker Activity (AID 2284268); conditions: primary human lung fibroblasts
Method in brief: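 Fibroblasts from human lung receive compound for 24 h before ELISA quantitation of MMP1. DMSO serves as baseline, and the endpoint is fitted for signal gain.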

[5] = read-out: TIMP metallopeptidase inhibitor 1 (TIMP1), TIMP1 (gene 7076); test: BSK_MyoF_TIMP1: BioMAP Diversity Plus: MyoF Assay for TIMP metallopeptidase inhibitor 1 (TIMP1) Biomarker Activity (AID 2284269); conditions: primary human lung fibroblasts
Method in brief: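 Fibroblasts from human lung are dosed with chemical, cultured 24 h, and assayed for TIMP-1 by ELISA. Increases over the DMSO baseline are scored, with SRB total-protein staining run in parallel for cytotoxicity.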

[6] = read-out: Intercellular Adhesion Molecule 1 (ICAM1), ICAM1 (gene 3383); test: BSK_BF4T_ICAM1: BioMAP Diversity Plus: BF4T Assay for Intercellular Adhesion Molecule 1 (ICAM1) Biomarker Activity (AID 2284260); conditions: primary human bronchial epithelial cells with fibroblasts
Method in brief: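 ICAM-1 levels measured by ELISA after 24 h chemical treatment of bronchial epithelial cell/dermal fibroblast co-cultures, read against DMSO baseline. Overt cytotoxicity checked in parallel cultures by sulforhodamine B staining.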

[7] = read-out: CD90, THY1 (gene 7070); test: BSK_BF4T_CD90: BioMAP Diversity Plus: BF4T Assay for CD90 Biomarker Activity (AID 2284262); conditions: primary human bronchial epithelial cells with fibroblasts
Method in brief: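 CD90 levels by ELISA after 24 h treatment of human bronchial epithelial cell/dermal fibroblast cultures, analysed versus DMSO. Overt cytotoxicity checked in parallel cultures by sulforhodamine B staining.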

[8] = read-out: Interleukin-8 (IL8), CXCL8 (gene 3576); test: BSK_BF4T_IL8: BioMAP Diversity Plus: BF4T Assay for Interleukin-8 (IL8) Biomarker Activity (AID 2284263); conditions: primary human bronchial epithelial cells with fibroblasts
Method in brief: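 Human bronchial epithelial cells with dermal fibroblasts co-culture; IL-8 measured by ELISA 24 hours after dosing, fitted vs DMSO. Cytotoxicity tracked in parallel cultures by SRB total-protein staining.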

[9] = read-out: Interleukin-1 alpha (IL1a), IL1A (gene 3552); test: BSK_BF4T_IL1a: BioMAP Diversity Plus: BF4T Assay for Interleukin-1 alpha (IL1a) Biomarker Activity (AID 2284264); conditions: primary human bronchial epithelial cells with fibroblasts
Method in brief: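 ELISA read-out of IL-1α from bronchial epithelial cell/dermal fibroblast co-cultures 24 h after compound addition. Increases scored against DMSO negative control. Cytotoxicity monitored by sulforhodamine B staining of parallel cultures.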

[10] = read-out: KRT18 (gene 3875); test: BSK_BF4T_Keratin818: BioMAP Diversity Plus: BF4T Assay for Keratin 818 Biomarker Activity (AID 2284266); conditions: primary human bronchial epithelial cells with fibroblasts
Method in brief: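 Keratin 8/18 levels quantified by ELISA after 24 h chemical treatment of bronchial epithelial cell/dermal fibroblast co-cultures, fitted in positive direction relative to DMSO. Parallel SRB staining tracks overt cytotoxicity.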

Measured: AC50

Cc1ccc(N=Nc2c(O)ccc3ccccc23)c(C)c1
inactive: [1] | [2] | [3] | [4] | [5]

Cc1cccc2c1ccc1ccccc12
inactive: [1] | [2] | [3] | [4] | [5]

CCCCCc1ccc(O)cc1
inactive: [1] | [2]
active: [3] 28.7 µM | [4] 36.6 µM | [5] 20 µM

CN(CCO)S(=O)(=O)C(F)(F)C(F)(F)C(F)(F)C(F)(F)C(F)(F)C(F)(F)C(F)(F)C(F)(F)F
active: [8] 0.0245 µM
inactive: [6] | [1] | [7] | [8] | [9] | [2] | [10] | [3] | [4] | [5]

Oc1cc2ccccc2cc1O
inactive: [1] | [2] | [3] | [4] | [5]

CN(Cc1cnc2nc(N)nc(N)c2n1)c1ccc(C(=O)N[C@@H](CCC(=O)O)C(=O)O)cc1
inactive: [6] | [1] | [7] | [8] | [9] | [2] | [10] | [3] | [4] | [5]
active: [8] 2.65 µM

O=P(O)(O)CCC(F)(F)C(F)(F)C(F)(F)C(F)(F)C(F)(F)C(F)(F)F
inactive: [6] | [1] | [7] | [8] | [9] | [2] | [10] | [3] | [4] | [5]

Cc1ccc(C(=O)c2ccccc2)cc1
inactive: [1] | [2] | [3] | [5]
active: [4] 38.7 µM

CCCCCCCCCCCCCCCCCC[N+](C)(C)Cc1ccccc1
inactive: [4]
active: [1] 5.06 µM | [2] 10 µM | [3] 2.65 µM | [5] 4.88 µM

COC1=CC(=O)C[C@@H](C)[C@]12Oc1c(Cl)c(OC)cc(OC)c1C2=O
active: [4] 20 µM
inactive: [1] | [2] | [3] | [5]

O=C1OC2(c3ccccc31)c1cc(I)c(O)c(I)c1Oc1c2cc(I)c(O)c1I
inactive: [3]
active: [1] 3.37 µM | [2] 2.56 µM | [4] 0.605 µM | [5] 7.73 µM

C=CC(C)(CCC=C(C)C)OC(C)=O (stereo not given)
inactive: [1] | [2] | [3] | [4] | [5]

O=C(NO)c1ccccc1
inactive: [1] | [2] | [3] | [4] | [5]

C=CC(=O)OCCC(F)(F)C(F)(F)C(F)(F)C(F)(F)C(F)(F)C(F)(F)C(F)(F)C(F)(F)F
inactive: [6] | [1] | [7] | [8] | [9] | [2] | [10] | [3] | [4] | [5]

O=C(O)C(F)(F)OC(F)(F)C(F)(F)OC(F)(F)C(F)(F)OC(F)(F)C(F)(F)C(F)(F)C(F)(F)F
inactive: [7] | [8] | [2] | [4]
active: [6] 8.19 µM and 7.58 µM | [1] 46.8 µM and 44.5 µM | [7] 14.6 µM | [8] 53.7 µM | [9] 11 µM and 13.4 µM | [2] 17.3 µM | [10] 14.6 µM and 7.97 µM | [3] 13 µM and 9.16 µM | [5] 8.18 µM and 8.09 µM

O=C1c2ccc(O)c(O)c2C(=O)c2c(O)ccc(O)c21
inactive: [1] | [2] | [3] | [4] | [5]

CCOC(=O)CN[C@@H](C(=O)N1CC[C@H]1C(=O)NCc1ccc(/C(N)=N/O)cc1)C1CCCCC1
inactive: [1] | [2] | [3] | [4] | [5]

CC(C)(C)c1ccc(O)c(O)c1
active: [3] 33.5 µM | [5] 31.2 µM
inactive: [1] | [2] | [4]

Clc1ccc(Nc2nnc(Cc3ccncc3)c3ccccc23)cc1
inactive: [1] | [2] | [4] | [5]

OCCN1CN(CCO)CN(CCO)C1
inactive: [1] | [2] | [3] | [4] | [5]

CCCCC(CC)C(=O)OCCOCCOCCOCCOC(=O)C(CC)CCCC (stereo not given)
inactive: [1] | [2] | [3] | [4] | [5]

COCN(COC)c1nc(N(COC)COC)nc(N(COC)COC)n1
inactive: [1] | [2] | [3] | [4] | [5]

OCC(F)(F)C(F)(F)C(F)(F)C(F)(F)C(F)(F)C(F)(F)C(F)(F)C(F)(F)C(F)(F)C(F)(F)C(F)(F)F
inactive: [6] | [1] | [7] | [8] | [9] | [2] | [10] | [3] | [4] | [5]

O=C(O)CCC(F)(F)C(F)(F)C(F)(F)C(F)(F)C(F)(F)C(F)(F)F
inactive: [6] | [1] | [7] | [8] | [9] | [2] | [10] | [3] | [4] | [5]

COc1cc(OC)nc(NC(=O)NS(=O)(=O)Nc2ccccc2C(=O)N(C)C)n1
inactive: [1] | [2] | [3] | [4] | [5]

O=C(NCc1ncc(C(F)(F)F)cc1Cl)c1c(Cl)cccc1Cl
inactive: [1] | [2] | [3] | [4] | [5]

CN(C)c1ccc(C(=C2C=CC(=[N+](C)C)C=C2)c2ccccc2)cc1
active: [1] 2.76 µM | [3] 0.485 µM | [5] 0.697 µM
inactive: [2] | [4]

NC(=NCCCCCCN=C(N)/N=C(\N)Nc1ccc(Cl)cc1)/N=C(\N)Nc1ccc(Cl)cc1
active: [1] 5.05 µM | [2] 9.05 µM | [3] 4.76 µM | [4] 9 µM | [5] 4.84 µM

COc1cccc(O)c1
inactive: [1] | [2] | [3] | [4] | [5]

C[C@]12CC[C@@H]3c4ccc(O)cc4CC[C@H]3[C@@H]1C[C@@H](O)[C@@H]2O
inactive: [1] | [2] | [3] | [4] | [5]

C=COC(=O)C(C)(C)CCCCCC
active: [2] 31.7 µM | [3] 30.9 µM
inactive: [1] | [4] | [5]

CC[N+](CC)(CC)Cc1ccccc1
inactive: [1] | [2] | [3] | [4] | [5]

C=CC(=C)CC/C=C(\C)CCC=C(C)C
inactive: [1] | [2] | [3] | [4] | [5]

O=S(=O)(O)C(F)(F)C(F)(F)C(F)(F)C(F)(F)C(F)(F)C(F)(F)C(F)(F)C(F)(F)C(F)(F)C(F)(F)F
inactive: [6] | [1] | [7] | [9] | [2] | [10] | [3] | [4] | [5]
active: [8] 2.65 µM and 6.99 µM

O=C(CC(=O)C(F)(F)C(F)(F)C(F)(F)F)c1cccs1
inactive: [1] | [7] | [2] | [3] | [4] | [5]
active: [6] 20 µM and 18.8 µM | [7] 9.69 µM | [8] 52.8 µM and 55.1 µM | [9] 43 µM and 45 µM | [10] 23.1 µM and 28 µM

O=P(O)(O)CCC(F)(F)C(F)(F)C(F)(F)C(F)(F)C(F)(F)C(F)(F)C(F)(F)C(F)(F)F
inactive: [6] | [1] | [7] | [8] | [9] | [2] | [10] | [3] | [4] | [5]

O=C(O)CCC(F)(F)C(F)(F)C(F)(F)C(F)(F)C(F)(F)F
inactive: [6] | [1] | [7] | [8] | [9] | [2] | [10] | [3] | [4] | [5]

CC1=NN(c2ccccc2)C(=O)C1
inactive: [1] | [2] | [3] | [4] | [5]
